Inconclusive results are not listed. Calls of active or inactive are those of the source. Unless noted, calls follow the shape of the dose curve; as a rule, active = well fitted curve in the direction sought with a large enough effect; inconclusive = small, poorly fitted or top-dose-only effect, or another doubt; inactive = no such curve, though single readings can be large; an effect the other way counts as inactive or inconclusive.
Columns and labels:
[1] = target: Cytochrome P450 3A4 (Homo sapiens) (UniProt P08684); experiment: qHTS Assay for Activators of Cytochrome P450 3A4 (AID 885); also: nearly all actives have a fitted effect of over 65% in size
Method in brief: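 CYP3A4 activity: Luciferin-PPXE O-dealkylation, 25uM substrate, 200mM KPO4, RT throughout. Read-out is luciferase luminescence; higher values reflect activation.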

[2] = Confirmation and Secondary Assay for Modulators of Hemoglobin Beta Chain Splicing at IVS2 654 locus (AID 910);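 also: per-well total GFP intensity by laser scanning cytometry after 2-day treatment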
Method in brief: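 HeLa cells stably carrying EGFP interrupted by mutant beta-globin IVS2-654 intron (CMV-driven) were treated with compound for 2 days at 37C; corrected splicing was scored as total peak GFP intensity per well (488 nm excitation, 500-520 nm emission).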

[3] = target: Luciferin 4-monooxygenase (Photinus pyralis) (UniProt P08659); experiment: Biochemical firefly luciferase enzyme assay for NPC (AID 624030);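 also: purified P. pyralis luciferase at 10 nM with luciferin and ATP substrate; nearly all actives have a fitted effect of over 70% in size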
Method in brief: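 Counter-screen for direct inhibition of the luciferase enzyme by approved-drug library compounds, run at 10 nM enzyme in 50 mM Tris acetate (final). Luminescence was read within 5 min of enzyme-buffer addition and normalized to PTC124 versus DMSO (0%).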

[4] = S16 Schwann cell PMP22 intronic element firefly luciferase assay (AID 624032); also: nearly all actives have a fitted effect of over 30% in size; also: potency is read from the fitted curve at half-maximal effect
Method in brief: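 Rat S16 Schwann cells stably carrying a PMP22 intronic element-driven Fluc reporter were seeded overnight, then exposed to compounds for 24 h at 37 °C. Luminescence was normalized to PTC124 (positive control) and DMSO (0% activity).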

DIV14 = experiment: qHTS profiling for inhibitors of Plasmodium falciparum proliferation (AID 504749); also: nearly all actives have a fitted effect of over 60% in size; also: potency is read from the fitted curve at half-maximal effect; settings: P. falciparum in erythrocytes, SYBR Green DNA, 72 h; series mostly up to 28.7 µM
Method in brief: (§1)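 Fluorescence of SYBR Green-bound parasite DNA, read at 485/535 nm, served as the growth measure. Infected erythrocytes were cultured with compound 72 h; artemisinin (0.29 uM) and DMSO wells defined the normalization range.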

W2 = experiment: as above; settings: P. falciparum in erythrocytes, SYBR Green DNA, 72 h; series mostly up to 28.7 µM
Method in brief: as §1

[5] = target: Ubiquitin carboxyl-terminal hydrolase 1 (Homo sapiens) (UniProt O94782); experiment: Inhibitors of USP1/UAF1: Pilot qHTS (AID 504865); also: nearly all actives have a fitted effect of over 35% in size; also: potency is read from the fitted curve at half-maximal effect
Method in brief: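 In 50mM HEPES pH 7.8 containing 0.5mM EDTA, 1mM TCEP, 0.1 mg/ml BSA and 0.01% Tween-20, 1nM USP1/UAF1 is exposed to compound for 15 min, then Ub-Rho (150nM final) is added and fluorescence is read over time.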

DFO2036 = experiment: qHTS profiling for inhibitors of Plasmodium falciparum proliferation (AID 504749); also: nearly all actives have a fitted effect of over 60% in size; also: potency is read from the fitted curve at half-maximal effect; settings: P. falciparum in erythrocytes, SYBR Green DNA, 72 h; series mostly up to 28.7 µM
Method in brief: as §1

[6] = target: Cytochrome P450 3A4 (Homo sapiens) (UniProt P08684); experiment: qHTS Assay for Inhibitors and Substrates of Cytochrome P450 3A4 (AID 884); also: potency is read from the fitted curve at half-maximal effect; nearly all actives have a fitted effect of over 50% in size
Method in brief: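 Luminescent readout of luciferin produced by CYP3A4 (20 nM) dealkylation of Luciferin-PPXE, 25 uM (its KM). NADPH-driven reaction ran 60 min at RT after 10 min compound preincubation; data scaled to 57 uM ketoconazole as 100% inhibition.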

[7] = target: Mitogen-activated protein kinase 10 (Mus musculus) (UniProt Q61831); experiment: JNK3 AlphaScreen Assay (AID 530; active = well fitted curve in either direction with a large enough effect, not every such curve was filed as active;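 also: kinase came from lysate of stimulated human HepG2 cells; signal reports phosphorylation of biotinylated GST-cJun 1-79 at Ser73 with 10 µM ATP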)
Method in brief: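 Biotinylated GST-cJun(1-79) served as substrate for JNK3 in HepG2 lysates stimulated with IL-1beta and TNF-alpha. ATP was 10 uM final, pH 7.6. Ser73 phosphorylation was quantified by AlphaScreen (680 nm excitation).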

Measured: Potency

Chain of Cytochrome P450 3A4 (Homo sapiens) (P08684 whole entry, looked up): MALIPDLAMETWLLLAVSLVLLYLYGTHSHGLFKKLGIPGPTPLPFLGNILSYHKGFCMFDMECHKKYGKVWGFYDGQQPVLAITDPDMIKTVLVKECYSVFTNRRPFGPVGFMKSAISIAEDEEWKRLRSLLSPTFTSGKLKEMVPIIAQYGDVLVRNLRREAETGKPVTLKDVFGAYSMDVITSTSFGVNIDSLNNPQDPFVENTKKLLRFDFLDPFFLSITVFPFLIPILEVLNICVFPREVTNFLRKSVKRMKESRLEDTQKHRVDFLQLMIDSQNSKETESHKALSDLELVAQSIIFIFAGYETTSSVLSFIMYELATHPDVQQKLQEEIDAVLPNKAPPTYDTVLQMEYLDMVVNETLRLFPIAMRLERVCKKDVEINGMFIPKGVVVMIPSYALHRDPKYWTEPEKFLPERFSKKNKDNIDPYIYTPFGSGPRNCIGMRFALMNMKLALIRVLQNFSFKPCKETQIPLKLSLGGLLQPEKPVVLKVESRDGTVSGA
Chain of Luciferin 4-monooxygenase (Photinus pyralis) (P08659 whole entry, looked up): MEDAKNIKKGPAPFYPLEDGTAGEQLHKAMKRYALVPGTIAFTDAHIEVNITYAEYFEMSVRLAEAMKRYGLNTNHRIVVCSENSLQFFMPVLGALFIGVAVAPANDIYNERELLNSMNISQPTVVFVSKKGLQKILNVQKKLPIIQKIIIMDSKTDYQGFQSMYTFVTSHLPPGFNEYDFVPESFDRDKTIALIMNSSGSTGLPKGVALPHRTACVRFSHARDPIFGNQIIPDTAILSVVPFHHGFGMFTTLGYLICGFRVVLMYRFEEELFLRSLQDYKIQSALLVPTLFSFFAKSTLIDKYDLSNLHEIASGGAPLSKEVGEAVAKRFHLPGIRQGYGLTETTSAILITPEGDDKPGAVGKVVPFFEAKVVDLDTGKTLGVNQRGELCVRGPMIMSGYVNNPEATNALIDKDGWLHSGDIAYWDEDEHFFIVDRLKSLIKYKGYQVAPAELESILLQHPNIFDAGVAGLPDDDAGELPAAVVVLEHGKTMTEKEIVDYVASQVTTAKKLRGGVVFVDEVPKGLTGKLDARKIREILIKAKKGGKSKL
Chain of Ubiquitin carboxyl-terminal hydrolase 1 (Homo sapiens) (O94782 whole entry, looked up): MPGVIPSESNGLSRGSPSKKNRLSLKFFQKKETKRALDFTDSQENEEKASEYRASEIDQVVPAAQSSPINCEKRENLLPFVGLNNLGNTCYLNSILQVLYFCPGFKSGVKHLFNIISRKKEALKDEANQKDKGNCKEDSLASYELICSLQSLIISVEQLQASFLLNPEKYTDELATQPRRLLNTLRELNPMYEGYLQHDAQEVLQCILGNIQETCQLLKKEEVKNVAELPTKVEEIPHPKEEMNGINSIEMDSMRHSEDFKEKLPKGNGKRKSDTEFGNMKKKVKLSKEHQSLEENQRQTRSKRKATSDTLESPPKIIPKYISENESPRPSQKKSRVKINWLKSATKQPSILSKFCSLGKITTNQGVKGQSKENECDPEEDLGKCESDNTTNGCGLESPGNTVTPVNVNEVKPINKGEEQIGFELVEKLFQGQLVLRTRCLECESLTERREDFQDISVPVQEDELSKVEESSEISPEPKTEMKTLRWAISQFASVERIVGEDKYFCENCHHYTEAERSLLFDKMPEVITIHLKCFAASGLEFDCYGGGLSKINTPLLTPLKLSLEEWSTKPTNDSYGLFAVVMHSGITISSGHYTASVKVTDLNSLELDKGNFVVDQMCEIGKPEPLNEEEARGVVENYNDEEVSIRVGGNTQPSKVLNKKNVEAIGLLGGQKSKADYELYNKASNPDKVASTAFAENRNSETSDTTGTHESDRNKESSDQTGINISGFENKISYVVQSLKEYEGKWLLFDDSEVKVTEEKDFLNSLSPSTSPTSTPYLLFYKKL

Nc1nc(/C(=C/CC(=O)O)C(=O)NC2C(=O)N3C(C(=O)O)=CCSC23)cs1 (stereo unspecified)
inactive: [1] | [2] | [3] | [4] | DIV14 | W2

O=C(O)Cc1sc(-c2ccc(Cl)cc2)nc1-c1ccccc1
inactive: [5] | [4] | DFO2036 | DIV14 | W2

C=C[C@@]1(C)C[C@H](OC(=O)CSC(C)(C)CNC(=O)[C@@H](N)C(C)C)[C@@]2(C)C(C)CC[C@@]3(CCC(=O)[C@@H]32)[C@H](C)[C@H]1O (stereo partly specified)
inactive: [5]
active: [4] 0.361 µM | DIV14 6.01 µM | W2 0.269 µM

CC1C(=O)C(=O)C=CN1C (stereo unspecified)
inactive: [5] | [3] | [4] | DFO2036 | DIV14 | W2

C/C(=C(/CCO)SS/C(CCO)=C(\C)N(C=O)Cc1cnc(C)nc1N)N(C=O)Cc1cnc(C)nc1N
inactive: [5] | [3] | [4] | DFO2036 | DIV14 | W2

CCC(C(=O)C(C)C(O)C(C)CCc1ccc(C)c(O)c1C(=O)O)C1OC(CC)(C2CC[C@@](O)(CC)C(C)O2)CC1C (stereo partly specified)
inactive: [2] | [3]
active: [6] 20 µM | [4] 1.81 µM | DFO2036 1 µM | DIV14 0.953 µM | W2 0.675 µM

NC(CSSCC(N)C(=O)O)C(=O)O (stereo unspecified)
inactive: [5] | [4] | DFO2036 | DIV14 | W2

CNC1=CN(O)C(c2ccccc2)=c2cc(Cl)ccc2=N1
active: DIV14 1.51 µM | W2 1.2 µM
inactive: [5] | [3]

Cc1cc2nc3c(=O)[nH]c(=O)nc-3n(CC(O)C(O)C(O)COP(=O)(O)O)c2cc1C (stereo unspecified)
inactive: [3]
active: [5] 31.6 µM

C[C@@H]1CCN(C(=O)[C@H](CCCNC(=N)N)NS(=O)(=O)c2cccc3c2NC[C@H](C)C3)[C@@H](C(=O)O)C1
inactive: [5] | [3] | [4] | DIV14

CC(=O)N1CC(O)CC1C(=O)O (stereo unspecified)
inactive: [5] | [4] | DFO2036 | DIV14 | W2

CC1(C)CC1C(=O)N/C(=C/CCCCSCC(N)C(=O)O)C(=O)O (stereo unspecified)
inactive: [5] | [4] | DIV14 | W2

Nc1ncn(C2C[C@H](O)[C@@H](CO)O2)c(=O)n1 (stereo partly specified)
inactive: [5] | [3] | DFO2036 | DIV14 | W2

CC(CN1CC(=O)NC(=O)C1)N1CC(=O)NC(=O)C1 (stereo unspecified)
inactive: [5] | [3] | DFO2036 | DIV14 | W2
active: [4] 18.1 µM

COc1ccc(S(=O)(=O)N2c3ccc(Cl)cc3[C@](O)(c3ccccc3Cl)[C@@H]2C(=O)N2CCC[C@H]2C(N)=O)cc1OC
inactive: [1] | [5] | [3] | DFO2036

O=C(O)C(O)c1ccccc1 (stereo unspecified)
inactive: [5] | [3] | [4] | DFO2036 | DIV14 | W2

C[C@]12CC[C@@H]3c4ccc(O)cc4C[C@@H](CCCCCCCCCS(=O)CCCC(F)(F)C(F)(F)F)C3[C@@H]1CC[C@@H]2O (stereo partly specified)
active: DFO2036 11.2 µM | DIV14 3.01 µM | W2 6.75 µM
inactive: [3]

Nc1nc2[nH]cc(CCc3ccc(C(=O)NC(CCC(=O)O)C(=O)O)cc3)c2c(=O)[nH]1 (stereo unspecified)
inactive: [3] | [4]
active: W2 0.0757 µM

CC(=O)OC1C([N+]2(C)CCCCC2)C[C@H]2C3CC[C@H]4C[C@H](OC(C)=O)C([N+]5(C)CCCCC5)CC4(C)C3CCC12C (stereo partly specified)
inactive: [4] | DFO2036

CC[C@@]1(O)CC2CN(CCc3c([nH]c4ccccc34)[C@](C(=O)OC)(c3cc4c(cc3OC)N(C)C3[C@@](O)(C(=O)OC)C(OC(C)=O)[C@]5(CC)C=CCN6CC[C@@]43C65)C2)C1 (stereo partly specified)
inactive: [2] | [5] | [3]
active: [4] 0.51 µM | DFO2036 0.891 µM | DIV14 4.26 µM | W2 0.953 µM

COc1cc(/C=C2\CCC/C(=C\c3ccc(O)c(OC)c3)C2=O)ccc1O
active: DFO2036 11.2 µM | DIV14 6.75 µM | W2 9.53 µM

OC[C@@H](O)C(O[C@@H]1O[C@@H](CO)[C@H](O)[C@H](O)[C@H]1O)[C@H](O)[C@@H](O)CO (stereo partly specified)
inactive: [5] | [3] | [4] | DFO2036 | DIV14 | W2

Clc1ccc(CS[C@@H](Cn2ccnc2)c2ccc(Cl)cc2Cl)cc1
active: DFO2036 3.16 µM | DIV14 5.1 µM | W2 1.02 µM
inactive: [7] | [3] | [4]

CC(C)C(=O)OCC(=O)[C@@]12OC(C3CCCCC3)O[C@@H]1CC1C3CCC4=CC(=O)C=C[C@]4(C)C3[C@@H](O)C[C@@]12C (stereo partly specified)
active: DFO2036 0.501 µM | DIV14 1.51 µM | W2 0.239 µM
inactive: [3]

CCCCC(=O)OC1CCC2C3CCc4cc(O)ccc4C3CC[C@]12C (stereo partly specified)
inactive: [2] | [3] | DFO2036

CC(C)CCCC(C)C1CC(=O)C2=C3CCC4CC(O)CCC4(C)C3CCC21C (stereo unspecified)
active: W2 7.57 µM
inactive: [3] | DFO2036 | DIV14

C#C[C@@]1(O)CC[C@@H]2[C@H]3CCC4=C/C(=N\O)CC[C@H]4[C@@H]3CC[C@]21CC
inactive: [5] | [3] | DIV14

O=C1Oc2ccccc2C(=O)C1C(CC(O)c1ccc(-c2ccc(Br)cc2)cc1)c1ccccc1 (stereo unspecified)
active: [5] 50.1 µM | [4] 36.1 µM
